The structures appear in SMILES notation. Unmarked numbers belong to inactive results. Inconclusive results are not listed. Activity calls are given as the source filed them. Calls come from the whole dose curve; as a rule, active = well fitted curve in the direction sought with a large enough effect; inconclusive = small, poorly fitted or top-dose-only effect, or another doubt; inactive = no such curve, though single readings can be large; an effect the other way counts as inactive or inconclusive.

We go through 40 molecules from PubChem BioAssay (NCATS).

Assay [1] concerns the target Cytochrome P450 3A4 (Homo sapiens) (UniProt P08684). The assay can be described thus: qHTS for inhibitors of CYP3A4 against the NCATS DSHEA and TCM libraries (AID 1919971).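 Note: % is set by controls: 0 for no effect and ±100 for the full control effect; inhibition lowers luminescence from luciferin made by CYP3A4.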 As to conditions: recombinant CYP3A4 enzyme activity, luminescence qHTS; series mostly up to 34.1 µM. The essentials: (§1)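 Substances were tested against enzyme with a pro-luciferin substrate; minus-enzyme wells served as background. After NADPH-initiated oxidation (30-45 min, RT), light was generated with P450-Glo reagent.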
(In qHTS, concentration-response curves come from the screen itself.)

The target of assay [2] is Cytochrome P450 2D6 (Homo sapiens) (UniProt P10635). Nature of the assay: qHTS for inhibitors of CYP2D6 against the NCATS DSHEA and TCM libraries (AID 1919972). Note: % is set by controls: 0 for no effect and ±100 for the full control effect. As to conditions: CYP2D6 enzymatic inhibition, luminescence qHTS; series mostly up to 34.1 µM. The gist of the method: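 qHTS, concentration–response format with most substances from 19.5 nM. CYP2D6 + pro-luciferin substrate, 15 min with compound, then 1x NADPH regen, 30–45 min RT dark. Glo detection 30 min, luminescence. Quinidine control.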

The target of assay [3] is Cytochrome P450 2C9 (Homo sapiens) (UniProt P11712). The assay can be described thus: qHTS for inhibitors of CYP2C9 against the NCATS DSHEA and TCM libraries (AID 1919973).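 Note: luminogenic pro-luciferin CYP2C9 substrate turned into luciferin with NADPH regeneration; % is set by controls: 0 for no effect and ±100 for the full control effect.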 As to conditions: recombinant CYP2C9 enzyme activity, luminescence; series mostly up to 34.1 µM. The essentials: as §1
Assay [4] in a line: KB-3-1 P-gp reporter qHTS against the NCATS DSHEA and TCM libraries (AID 1919975). Note: 0% is about no effect. As to conditions: KB-3-1 parental cells, CellTiter-Glo luminescence viability, 72 h; series mostly up to 26.1 µM. The gist of the method:
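Parental KB-3-1 human cervical adenocarcinoma cells (500 cells/well, DMEM + 10% FBS) were treated with substances for ~72 h at 37C; viability was read by CellTiter-Glo luminescence.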

The nature of assay [5]: qHTS Counterscreen for compound interference against the NCATS DSHEA and TCM libraries (AID 1919978). Note: % of control where 0% means no effect. As to conditions: firefly luciferase detection reagent interference, luminescence. The essentials: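 D-luciferin (1 uM final) or 100 mM potassium phosphate buffer alone was preincubated 15 min at RT with compounds (19.5 nM to 39.8 uM final). Luciferin detection reagent was then added and luminescence read after 30 min at RT.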

The nature of assay [6]: Dual reporter qHTS for agonist of Pregnane X Receptor (hPXR) against the NCATS DSHEA and TCM libraries: Fluorescence readout (AID 1920058). Note: 0% is about no effect. As to conditions: PXR dual reporter cells; series mostly up to 40 µM. The source says: Assay Development and Screening Technology Laboratory (ADST)
National Center for Advancing Translational Sciences (NCATS), Rockville, MD
National Institute of Health (NIH), Bethesda, Maryland
Dietary Supplements and Natural Products have minor oversight of their safety and efficacy. We assembled a collection of Dietary Supplements and Natural Products (DSNP) as well as Traditional Chinese Medicinal (TCM) Plant extracts, which were screened against an in vitro panel of assays, including a liver cytochrome p450 enzyme panel, CAR/PXR signaling pathways, and P-gp transporter assays, to assess their activity. This pipeline facilitated the interrogation of Natural Product-Drug Interaction (NaPDI) through prominent metabolizing pathways. In addition, we compared the activity profiles of the DSNP/TCM substances with those of an approved drug collection. Many of the approved drugs have well-annotated mechanisms of action (MOA) while the MOAs for most of the DSNP and TCM samples remain unknown. Based on the premise that compounds with similar activity profiles tend to share similar targets or MOA, we clustered the library activity profiles to identify overlap with the NCATS Pharmaceutical Collection to predict the MOAs of the DSNP/TCM substances. Overall, we highlight four significant bioactivity profiles (measured by p-values) as examples of this prediction. To assess broad cytotoxicity, we employed screening against a HepG2 cell line. In addition, transporter-mediated drug interactions are utilized in the characterization of DDIs using a P-glycoprotein (P-gp) assays. To profile potential P-gp activity, a differential cell viability was measured against two cell lines: a parental KB-3-1 human cervical adenocarcinoma cell line and the drug-resistant subline KB-8-5-11 that overexpresses P-gp.
To this end, we profiled both collections for potential CAR and/or PXR activity, employing a previously published 1536-well qHTS assay.
[1] Lee TD, et al. A High-Throughput Screen of a Library of Therapeutics Identifies Cytotoxic Substrates of P-glycoprotein. Mol Pharmacol. Nov 2019;96(5):629-640. doi:10.1124/mol.119.115964
For PXR luciferase reporter gene assays, we used hPXR-LucHepG2cells provided by Dr. Taosheng Chen (Department of Chemical Biology and Therapeutics, St. Jude Children's Research Hospital). Cells were cultured in EMEM supplemented with 10% fetal bovine serum, 100U/mL penicillin and 100ug/mL streptomycin, and 500ug/mL of geneticin.
PROTOCOL TABLE (as described by Inglese J, Shamu CE and Guy RK. 2007)
SEQUENCE No. (e.g., 1, 2, 3, etc.); PARAMETER (e.g., Cells, Incubation, Reagent, etc.); VALUE; DESCRIPTION.
1; Cells; 5 uL; hPXR-LucHepG2; white solid-bottom Greiner plate.
2; Incubation; 5h; 37C, 95% humidity, 5% CO2
3; Compounds and control; 23 nL; Kalypsis pintool (Wako USA).
4; Reagent; 1uL; rifampicin (RIF) in the antagonist mode.
6; Reagent; 1 uL; CellTiter-Fluor detection reagent.
7; Incubation; 1 hr; 37C, 5% CO2.
8; Read; Fluorescence; ViewLux plate reader.
9; Reagent; 4 uL; ONE-Glo Luciferase detection reagent.
10; Incubation; 30 min; room temperature.
11; Read; Luminescence; ViewLux plate reader.
NOTES (numbers refer to Sequence numbers above)
1. […]

Assay [7] deals with Nuclear receptor subfamily 1 group I member 2 (Homo sapiens) (UniProt O75469). Nature of the assay: Dual reporter qHTS for agonist of Pregnane X Receptor (hPXR) against the NCATS DSHEA and TCM libraries: Luminescence readout (AID 1920059). Note: 0% is about no effect. As to conditions: hPXR dual reporter cells, luciferase luminescence agonist; series mostly up to 40 µM. The gist of the method:
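Luminescent PXR reporter read (ONE-Glo) after a CellTiter-Fluor viability read, following 24 h, 37C treatment of HepG2 cells stably carrying hPXR-Luc.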

A short description of assay [8]: Primary redox qHTS assay for identification of artifact compounds. (AID 1845223).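 Note: 0% = DMSO and 100% = reference compound.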 As to conditions: Amplex Red/HRP redox cycling with DTT, fluorescence; series mostly up to 53.8 µM. The gist of the method: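 Redox-cycling detection via DTT (250 uM final) oxidation coupled to Amplex Red (25 uM)/HRP (250 mU/mL) in HBSS. 15 min preincubation plus 30 min after DTT, room temperature. Ex/Em 525/598 nm; 4-parameter Hill fit against DMSO and 10 uM DA3003.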

The target in assay [9] is Cytochrome P450 1A2 (Homo sapiens) (UniProt P05177). Nature of the assay: qHTS for inhibitors of CYPIA2 against the NCATS DSHEA and TCM libraries (AID 1919976). Note: % is set by controls: 0 for no effect and ±100 for the full control effect. As to conditions: recombinant CYP1A2 enzyme activity, luminescence; series mostly up to 37 µM. The gist of the method: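 Luminescence read-out: pro-luciferin converted to D-luciferin by CYP1A2, detected with P450-Glo reagent after 30 min RT. Enzyme plus substrate got compounds for 15 min RT; NADPH regeneration solution (final 1x) started a 30-45 min reaction, light-protected.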

For assay [10], the target named is Cytochrome P450 2C19 (Homo sapiens) (UniProt P33261). Nature of the assay: qHTS for inhibitors of CYP2C19 against the NCATS DSHEA and TCM libraries (AID 1919974).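 Note: luminescence from luciferin released by CYP2C19 oxidation of a pro-luciferin substrate; % is set by controls: 0 for no effect and ±100 for the full control effect.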 As to conditions: CYP2C19 enzyme inhibition, luminescence qHTS; series mostly up to 34.1 µM. The essentials:
as §1

Cytochrome P450 2D6 (Homo sapiens), sequence (P10635 whole entry, looked up): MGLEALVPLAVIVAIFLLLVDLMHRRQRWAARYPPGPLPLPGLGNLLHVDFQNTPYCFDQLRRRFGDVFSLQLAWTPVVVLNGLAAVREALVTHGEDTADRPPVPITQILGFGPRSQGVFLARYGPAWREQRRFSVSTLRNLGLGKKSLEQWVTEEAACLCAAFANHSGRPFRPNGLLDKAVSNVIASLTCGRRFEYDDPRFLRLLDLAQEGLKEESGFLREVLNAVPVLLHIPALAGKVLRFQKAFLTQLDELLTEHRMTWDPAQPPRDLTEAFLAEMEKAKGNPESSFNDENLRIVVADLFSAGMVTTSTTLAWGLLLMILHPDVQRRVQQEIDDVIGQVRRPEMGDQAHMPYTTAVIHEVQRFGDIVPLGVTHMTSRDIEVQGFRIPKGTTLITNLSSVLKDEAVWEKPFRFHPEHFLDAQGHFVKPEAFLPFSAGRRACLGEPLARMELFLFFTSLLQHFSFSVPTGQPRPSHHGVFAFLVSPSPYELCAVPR
Nuclear receptor subfamily 1 group I member 2 (Homo sapiens), sequence (O75469 whole entry, looked up): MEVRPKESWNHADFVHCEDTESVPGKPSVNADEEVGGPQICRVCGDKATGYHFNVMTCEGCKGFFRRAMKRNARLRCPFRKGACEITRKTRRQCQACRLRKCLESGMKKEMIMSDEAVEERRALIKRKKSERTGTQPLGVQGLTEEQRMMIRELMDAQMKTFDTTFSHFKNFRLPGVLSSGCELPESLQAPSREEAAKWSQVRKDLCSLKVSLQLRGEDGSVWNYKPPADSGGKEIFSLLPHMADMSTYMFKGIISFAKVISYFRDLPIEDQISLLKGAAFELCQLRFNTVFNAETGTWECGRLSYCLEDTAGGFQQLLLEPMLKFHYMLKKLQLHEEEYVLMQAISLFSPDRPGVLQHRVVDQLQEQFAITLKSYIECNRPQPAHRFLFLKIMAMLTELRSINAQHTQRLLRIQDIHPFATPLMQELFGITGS
Cytochrome P450 2C9 (Homo sapiens), sequence (P11712 whole entry, looked up): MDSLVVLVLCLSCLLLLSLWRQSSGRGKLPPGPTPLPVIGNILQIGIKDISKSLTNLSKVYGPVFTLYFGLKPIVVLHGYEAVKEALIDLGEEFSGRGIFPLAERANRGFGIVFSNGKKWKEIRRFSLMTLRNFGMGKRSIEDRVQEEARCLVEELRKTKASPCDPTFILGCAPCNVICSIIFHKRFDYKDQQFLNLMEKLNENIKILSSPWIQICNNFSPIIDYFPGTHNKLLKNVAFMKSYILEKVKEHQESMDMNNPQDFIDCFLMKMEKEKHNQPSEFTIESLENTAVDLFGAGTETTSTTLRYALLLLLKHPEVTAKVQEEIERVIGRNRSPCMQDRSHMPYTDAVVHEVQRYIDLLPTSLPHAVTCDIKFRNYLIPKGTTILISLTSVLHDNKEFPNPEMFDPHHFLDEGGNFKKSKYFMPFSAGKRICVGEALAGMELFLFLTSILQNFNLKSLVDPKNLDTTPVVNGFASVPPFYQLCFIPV
Cytochrome P450 1A2 (Homo sapiens), sequence (P05177 whole entry, looked up): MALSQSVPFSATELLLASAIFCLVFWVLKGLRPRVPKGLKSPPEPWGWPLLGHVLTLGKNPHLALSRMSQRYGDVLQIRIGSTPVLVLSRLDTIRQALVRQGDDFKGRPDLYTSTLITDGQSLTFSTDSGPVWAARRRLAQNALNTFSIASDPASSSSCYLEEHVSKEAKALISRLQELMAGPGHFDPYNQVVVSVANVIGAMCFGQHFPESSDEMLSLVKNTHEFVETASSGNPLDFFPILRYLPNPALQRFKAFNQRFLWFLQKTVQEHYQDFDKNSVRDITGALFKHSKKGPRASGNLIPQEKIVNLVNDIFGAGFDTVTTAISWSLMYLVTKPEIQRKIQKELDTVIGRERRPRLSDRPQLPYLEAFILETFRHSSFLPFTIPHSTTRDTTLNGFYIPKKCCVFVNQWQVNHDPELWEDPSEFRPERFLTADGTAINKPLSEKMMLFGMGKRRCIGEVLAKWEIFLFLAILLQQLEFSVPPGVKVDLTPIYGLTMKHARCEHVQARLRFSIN
Cytochrome P450 3A4 (Homo sapiens), sequence (P08684 whole entry, looked up): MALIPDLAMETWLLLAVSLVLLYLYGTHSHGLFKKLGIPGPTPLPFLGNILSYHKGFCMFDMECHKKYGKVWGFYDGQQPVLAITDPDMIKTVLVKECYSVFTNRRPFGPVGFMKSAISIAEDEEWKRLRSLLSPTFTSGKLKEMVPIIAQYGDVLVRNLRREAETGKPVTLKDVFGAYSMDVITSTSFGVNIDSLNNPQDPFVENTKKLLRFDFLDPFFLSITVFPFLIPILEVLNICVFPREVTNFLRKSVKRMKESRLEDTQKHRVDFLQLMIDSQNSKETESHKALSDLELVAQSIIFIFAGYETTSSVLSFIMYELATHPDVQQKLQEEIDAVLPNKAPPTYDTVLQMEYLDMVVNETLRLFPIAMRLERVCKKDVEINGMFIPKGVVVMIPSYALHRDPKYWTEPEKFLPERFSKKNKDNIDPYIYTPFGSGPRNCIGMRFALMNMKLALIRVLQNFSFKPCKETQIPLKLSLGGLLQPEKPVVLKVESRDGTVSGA
Cytochrome P450 2C19 (Homo sapiens), sequence (P33261 whole entry, looked up): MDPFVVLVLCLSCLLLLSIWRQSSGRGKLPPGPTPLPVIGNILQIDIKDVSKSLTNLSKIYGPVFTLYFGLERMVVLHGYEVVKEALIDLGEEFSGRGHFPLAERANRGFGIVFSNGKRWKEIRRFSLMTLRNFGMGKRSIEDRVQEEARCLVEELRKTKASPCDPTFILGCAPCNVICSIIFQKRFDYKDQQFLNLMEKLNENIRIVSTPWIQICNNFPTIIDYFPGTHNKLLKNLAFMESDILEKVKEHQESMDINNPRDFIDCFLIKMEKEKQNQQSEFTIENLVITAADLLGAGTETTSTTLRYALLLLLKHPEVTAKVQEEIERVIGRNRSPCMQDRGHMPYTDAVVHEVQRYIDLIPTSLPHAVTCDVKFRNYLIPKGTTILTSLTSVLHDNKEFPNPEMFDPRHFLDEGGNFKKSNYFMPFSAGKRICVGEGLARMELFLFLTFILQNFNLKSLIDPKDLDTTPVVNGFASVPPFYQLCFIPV

`NC(N)=NCCC[C@H](N)C(=O)O`: the result in [1], in assay [2], in assay [3], in [4], in [6] and in assay [7] was inactive. Besides, the max response in [5] was -2.87%.

As for `CS(=O)(=O)c1ccc([C@@H](O)[C@@H](CF)NC(=O)C(Cl)Cl)cc1`, the molecule was classed as inactive in assay [8].

For `O=c1[nH]cnc2c1ncn2[C@@H]1O[C@H](CO)[C@@H](O)[C@H]1O`, in assay [8], the molecule was classed as inactive.

On to `CC(C)(C(=O)O)c1ccc(C(O)CCCN2CCC(C(O)(c3ccccc3)c3ccccc3)CC2)cc1` (configuration not stated), for which the outcome in [8] was inactive.

`CCN(CC)CCNC(=O)c1cc(Cl)c(N)cc1OC`: in assay [8], the molecule was classed as inactive.

`O=C1O[C@H]([C@@H](O)CO)C(O)=C1O`: the result in assay [1], in assay [2], in assay [3], in assay [4], in assay [9] and in [6] was inactive. Besides, the molecule was called inactive in assay [7]. In assay [5], the max response was -0.0092%.

Regarding `CCN(CC)C(=O)Nc1ccc(OCC(O)CNC(C)(C)C)c(C(C)=O)c1` (configuration not stated), the molecule was called inactive in [8].

Turning to `COc1ccc2[nH]c(S(=O)Cc3ncc(C)c(OC)c3C)nc2n1` (configuration not stated), the outcome in [8] was inactive.

Turning to `Cn1c(=O)c2c(ncn2CC2OCCO2)n(C)c1=O`, in assay [8], the outcome was inactive.

Take `Cc1ccc2nc(N)[nH]c(=O)c2c1Sc1ccncc1`: the molecule was called inactive in assay [8].

For `CCCCc1ncc(/C=C(\Cc2cccs2)C(=O)O)n1Cc1ccc(C(=O)O)cc1`, the result in assay [8] was inactive.

Regarding `O=C1Nc2ccc(Cl)cc2[C@@](C#CC2CC2)(C(F)(F)F)O1`, the result in [8] was inactive.

Take `CCOC(=O)[C@H](CCc1ccccc1)N[C@@H](C)C(=O)N1C(=O)N(C)C[C@H]1C(=O)O`: in assay [8], the molecule was classed as inactive.

As to `CC(=O)NC(Cc1ccccc1)C(=O)O` (configuration not stated), the outcome in assay [8] was inactive.

As to `COc1ccc2c(c1)C(=O)N(CCc1ccc(S(=O)(=O)NC(=O)NC3CCCCC3)cc1)C(=O)C2(C)C`, the outcome in assay [8] was inactive.

Take `c1ccc(CN(CC2=NCCN2)c2ccccc2)cc1`: in assay [8], the call was inactive.

For the molecule `CCN(CC)CCCC(C)Nc1c2ccc(Cl)cc2nc2ccc(OC)cc12` (configuration not stated), the molecule was classed as inactive in assay [8].

As to `Nc1ccc(S(=O)(=O)Nc2nccs2)cc1`, in assay [8], the outcome was inactive.

As to `CC(C)(O)c1ccccc1CC[C@@H](SCC1(CC(=O)O)CC1)c1cccc(/C=C/c2ccc3ccc(Cl)cc3n2)c1`, the molecule was called inactive in assay [8].

In the case of `CN1CCOC(c2ccccc2)c2ccccc2C1` (configuration not stated), the molecule was called inactive in assay [8].

Take `CCOc1nc2cccc(C(=O)O)c2n1Cc1ccc(-c2ccccc2-c2nn[nH]n2)cc1`: the molecule was called inactive in assay [8].

Turning to `Cc1cccc(Nc2cc(Cl)nc(SCC(=O)O)n2)c1C`, the molecule was classed as inactive in [8].

For `O=C(CCCN1CCN(c2ccccn2)CC1)c1ccc(F)cc1`, the outcome in assay [8] was inactive.

Turning to `C[C@]12CC[C@@H]3c4ccc(O)cc4CC[C@H]3[C@@H]1CC[C@@H]2OC(=O)CCC1CCCC1`, in assay [8], the molecule was called inactive.

On to `CCCCN1CCCC[C@H]1C(=O)Nc1c(C)cccc1C`, for which, in [8], the call was inactive.

`CC(C(O)c1ccc(O)cc1)N1CCC(Cc2ccccc2)CC1` (configuration not stated): the molecule was classed as inactive in assay [8].

On to `CC(C)(C)C(=O)C(Oc1ccc(Cl)cc1)n1ccnc1` (configuration not stated), for which the outcome in [8] was inactive.

Turning to `O=C(O)c1ccccc1O`, the outcome in assay [1], in [2], in assay [3], in assay [10], in assay [4] and in [9] was inactive. Moreover, the outcome in assay [6] and in [7] was inactive. For the same molecule, in assay [5], the max response is -0.219%.

`Cc1cc(N)c2ccccc2[n+]1CCCCCCCCCC[n+]1c(C)cc(N)c2ccccc21`: the result in [8] was inactive.

Take `C[C@@H]1CN(c2c(F)c(F)c3c(=O)c(C(=O)O)cn(C4CC4)c3c2F)C[C@H](C)N1`: the redox activity (% of DA3003) in [8] was -2.75% [at 11.5 µM].

For `CN1CCC[C@@H]1Cc1c[nH]c2ccc(CCS(=O)(=O)c3ccccc3)cc12`, the call in assay [8] was inactive.

With `COc1ccc2cc1Oc1ccc(cc1)C[C@H]1c3c(cc4c(c3Oc3cc5c(cc3OC)CCN(C)[C@@H]5C2)OCO4)CCN1C`, in assay [8], the result was inactive.

On to `CC1=C(C/C=C(\C)CCC[C@H](C)CCC[C@H](C)CCCC(C)C)C(=O)c2ccccc2C1=O`, for which the outcome in assay [2], in [4] and in assay [6] was inactive. Also, the max response in assay [5] was -2.28%.

Consider `CCCCOc1cc(C(=O)OCCN(CC)CC)ccc1N`, for which the molecule was classed as inactive in assay [8].

Consider `Nc1nc2c(ncn2CCC(CO)CO)c(=O)[nH]1`, for which, in [8], the call was inactive.

Regarding `OCC(O)CN1CCN(c2ccccc2)CC1` (configuration not stated), the call in assay [8] was inactive.

Regarding `CC/C=C(\C(=O)N[C@@H]1C(=O)N2C(C(=O)OCOC(=O)C(C)(C)C)=C(COC(N)=O)CS[C@H]12)c1csc(N)n1`, the result in [8] was inactive.

Regarding `CC12CCC(CC1)C(C)(C)O2`, the result in assay [1], in assay [2], in assay [3], in [10], in assay [4] and in assay [9] was inactive. Besides, the molecule was classed as inactive in assay [6] and in [7]. The max response in assay [5] is -1.5%.

As to `Cc1cc(C(C#N)c2ccc(Cl)cc2)c(Cl)cc1NC(=O)c1cc(I)cc(I)c1O` (configuration not stated), the result in assay [8] was inactive.

Turning to `C[C@@H]1C[C@H]2[C@@H]3C[C@H](F)C4=CC(=O)C=C[C@]4(C)[C@@]3(F)[C@@H](O)C[C@]2(C)[C@@]1(O)C(=O)CO`, the molecule was classed as inactive in [8].
